A number with no mark means an inactive call. No rule for the calls is given here.
test system: HIV-1 nucleocapsid protein NCp7 (binding to TG oligonucleotide); experiment: HIV Nucleocapsid (AID 346); conditions: HIV-1 NC / fluorescein-TGTGTGTG probe, fluorescence polarization;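 also: potency is for inhibitors that block NC binding and lower polarization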
Procedure, shortened: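 10 nM TG4xF probe with 100 nM nucleocapsid protein in high-salt Hepes pH 7.5 (250mM NaCl) containing 1uM ZnCl2 and reducing agents. Compound inhibition of binding was read as fluorescein polarization after 1 hr at room temperature.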
Potency is read from the fitted curve at half-maximal effect.

Question: How did the Potency turn out when `COc1ccccc1-c1nc(NCCc2cnc[nH]2)c2ccccc2n1` was run?
Answer: > 20 µM

Question: How did the Potency turn out when `Cn1c(=O)c(-c2ccccc2)nc2cnc(OCc3ccccc3)nc21` was run?
Answer: > 20 µM

Question: How did the Potency turn out when `FC(F)(F)c1ccccc1-c1nccc(NCc2cccs2)n1` was run?
Answer: > 20 µM

Question: `Cn1c(=O)c(-c2ccc(F)cc2)nc2cnc(Oc3ccccc3)nc21` was tested. Which Potency did it give?
Answer: > 20 µM

Question: For `Cn1cc(-c2nc3cnc(N4CCNCC4)nc3n(-c3ccccc3)c2=O)c2ccccc21`, which Potency is on record?
Answer: > 4 µM

Question: `COc1ccc(CNc2cc(-c3ccoc3)ncn2)c(OC)c1` was tested. Which Potency did it give?
Answer: > 20 µM

Question: Which Potency does the source give for `O=C(Nc1ccccc1)N1CCC2(CC1)CCN(C(=O)c1cnccn1)CC2` here?
Answer: > 20 µM

Question: `FC(F)(F)c1ccccc1-c1nc(NCc2cccnc2)c2ccccc2n1` was tested. Which Potency did it give?
Answer: > 20 µM

Question: `COc1ccc(-c2nc3cnc(Oc4ccccc4)nc3n(Cc3cccs3)c2=O)cc1` was tested. Which Potency did it give?
Answer: > 20 µM

Question: How did the Potency turn out when `COc1ccc(Oc2ncc3nc(-c4cn(C)c5ccccc45)c(=O)n(C)c3n2)cc1` was run?
Answer: > 20 µM

Question: How did the Potency turn out when `O=S(=O)(c1ccccc1)N1CCC2(CCN(c3ccncc3)CC2)CC1` was run?
Answer: > 20 µM

Question: How did the Potency turn out when `CN(C)C(=O)c1ccc(-c2nc(Nc3ccc(F)cc3)c3ccccc3n2)cc1` was run?
Answer: > 20 µM

Question: For `O=C(c1cccc(F)c1)N1CCC[C@@]2(CCN(c3ncccn3)C2)C1`, which Potency is on record?
Answer: > 20 µM

Question: For `COc1cccc(Cn2c(=O)c(-c3ccc(Cl)cc3)nc3cnc(N4CCNCC4)nc32)c1`, which Potency is on record?
Answer: > 20 µM

Question: How did the Potency turn out when `O=C(c1cccc(F)c1)N1CCC2(CCN(Cc3nccs3)CC2)CC1` was run?
Answer: > 20 µM

Question: How did the Potency turn out when `Cc1noc(C)c1-c1nc(Nc2ccncc2)c2ccccc2n1` was run?
Answer: > 20 µM

Question: How did the Potency turn out when `Cn1cccc1C(=O)N1CCC2(CC1)CCN(c1ccncc1)CC2` was run?
Answer: > 20 µM

Question: How did the Potency turn out when `Cc1noc(C)c1C(=O)N1CCC[C@@]2(CCN(Cc3cc(C(F)(F)F)cc(C(F)(F)F)c3)C2)C1` was run?
Answer: > 20 µM

Question: Which Potency does the source give for `COc1ccccc1-c1nc(NCCNC(C)=O)c2ccccc2n1` here?
Answer: > 20 µM

Question: `COc1ccc(C(=O)N2CCC3(CC2)CN(C(=O)NC(C)C)C3)cc1` was tested. Which Potency did it give?
Answer: > 20 µM

Question: Which Potency does the source give for `COc1ccc2[nH]cc(CCNc3ncncc3-c3ccoc3)c2c1` here?
Answer: > 20 µM

Question: How did the Potency turn out when `CN(C)C(=O)c1ccc(-c2nc(N(C)C)c3ccccc3n2)cc1` was run?
Answer: > 20 µM

Question: How did the Potency turn out when `CN1CCN(c2ncc3nc(CCc4ccccc4)c(=O)n(CCc4ccccc4)c3n2)CC1` was run?
Answer: > 20 µM

Question: With `COCCn1c(=O)c(C)nc2cnc(Oc3ccccc3)nc21` as the molecule, how does the Potency read?
Answer: > 20 µM

Question: `O=c1c(CCc2ccccc2)nc2cnc(Nc3ccccc3)nc2n1C[C@H]1CCCO1` was tested. Which Potency did it give?
Answer: > 20 µM

Question: For `Cc1noc(C)c1C(=O)N1CCC2(CC1)CN(c1ncccn1)C2`, which Potency is on record?
Answer: > 20 µM

Question: How did the Potency turn out when `COc1ccccc1-c1cc(NCc2ccccc2)ncn1` was run?
Answer: > 20 µM

Question: How did the Potency turn out when `COc1ccc2[nH]cc(CCNc3ccnc(-c4cccc(C#N)c4)n3)c2c1` was run?
Answer: > 20 µM

Question: With `N#CCCn1c(=O)c(-c2ccc(F)cc2)nc2cnc(OCc3ccccc3)nc21` as the molecule, how does the Potency read?
Answer: > 20 µM

Question: How did the Potency turn out when `Cc1nc2cnc(N(C)C)nc2n(C[C@H]2CCCO2)c1=O` was run?
Answer: > 20 µM

Question: For `Cn1cccc1C(=O)N1CCC2(CCCN(C(c3ccccc3)c3ccccc3)C2)CC1`, which Potency is on record?
Answer: > 20 µM

Question: With `Cc1noc(C)c1C(=O)N1CCC2(CC1)CN(C(=O)Nc1cccc(F)c1)C2` as the molecule, how does the Potency read?
Answer: > 20 µM

Question: For `COCC(=O)N1CCC2(CC1)CN(c1ccccn1)C2`, which Potency is on record?
Answer: > 20 µM

Question: Which Potency does the source give for `COc1ccc(NC(=O)N2CC3(CCN(C(=O)c4ccc(OC)cc4)CC3)C2)cc1` here?
Answer: > 20 µM

Question: `O=C(Oc1ccccc1)N1CCC2(CC1)CCN(c1ncccn1)CC2` was tested. Which Potency did it give?
Answer: > 20 µM

Question: Which Potency does the source give for `CN(Cc1ccco1)c1nc(-c2ccc3c(c2)OCO3)nc2ccccc12` here?
Answer: > 20 µM

Question: `CC(C)NC(=O)N1CC2(CCN(C(=O)c3cccn3C)CC2)C1` was tested. Which Potency did it give?
Answer: > 20 µM

Question: How did the Potency turn out when `N#Cc1ccc(CN2CC[C@@]3(CCCN(C(=O)c4cnccn4)C3)C2)cc1` was run?
Answer: > 20 µM

Question: `CN(C)c1ncc2ncc(=O)n(C[C@H]3CCCO3)c2n1` was tested. Which Potency did it give?
Answer: > 20 µM

Question: `COc1cccc(-c2cncnc2NCCN2CCOCC2)c1` was tested. Which Potency did it give?
Answer: > 20 µM
